Compound activity from PubChem BioAssay.
Mtb UGM inh: inhibitors of M. tuberculosis UDP-galactopyranose mutase; P9WIQ1; purified UGM, fluorescence polarization probe displacement; inhibition, % at 10 µM; 320,000 compounds, 0.06% hits; in the data active = inhibition above about 10%, passing the limit was not always enough
Mtb bLac sens: beta-lactam sensitization of Mtb H37Rv | M. tuberculosis H37Rv growth with meropenem, percent inhibition | inhibition, % at 25 µM | 330,000 compounds, 0.27% hits | AID 434955; call rule not given here;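 note: growth measured after seven days incubation then overnight dye step; 0% = bacteria only wells and 100% = bacteria with antibiotic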
RecA splice inh: Mtb RecA intein splicing inhibition | P9WHJ3 | cell-free RecA intein splicing, fluorescence | inhibition, % (concentration not given with the values) | 290,000 compounds, 0.75% hits | AID 2221; in the data active = inhibition above about 30%;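 note: 0% = vehicle wells and 100% = reference inhibitor control wells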
GDH-TPI inh: inhibits GDH-TPI coupling enzymes, artifact for Mtb FBA screen; GDH-TPI coupled enzyme counterscreen, NADH absorbance; inhibition, % at 4.8 µM; 360,000 compounds, 1.2% hits; in the data active = inhibition above about 30%;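 note: 0% = DMSO wells and 100% = wells lacking the enzyme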
Mtb FBA inh: inhibitors of M. tuberculosis fructose-bisphosphate aldolase | inhibition, % at 1 µM | 360,000 compounds, 2.3% hits | purified M. tuberculosis FBA, fluorescence read-out | AID 588726; in the data active = inhibition above about 27%;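 note: 0% = vehicle and 100% = reference inhibitor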
Rv3671c inh: inhibits the M. tuberculosis serine protease Rv3671c | P9WHR9 | inhibition, % at 5.96 µM | 320,000 compounds, 0.048% hits | AID 2606; in the data active = inhibition above about 38%;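 note: extracellular domain of Rv3671c used as enzyme; 0% = enzyme with DMSO and 100% = no enzyme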
Target sequence (P9WHR9 whole entry, looked up, the tested form may be a part): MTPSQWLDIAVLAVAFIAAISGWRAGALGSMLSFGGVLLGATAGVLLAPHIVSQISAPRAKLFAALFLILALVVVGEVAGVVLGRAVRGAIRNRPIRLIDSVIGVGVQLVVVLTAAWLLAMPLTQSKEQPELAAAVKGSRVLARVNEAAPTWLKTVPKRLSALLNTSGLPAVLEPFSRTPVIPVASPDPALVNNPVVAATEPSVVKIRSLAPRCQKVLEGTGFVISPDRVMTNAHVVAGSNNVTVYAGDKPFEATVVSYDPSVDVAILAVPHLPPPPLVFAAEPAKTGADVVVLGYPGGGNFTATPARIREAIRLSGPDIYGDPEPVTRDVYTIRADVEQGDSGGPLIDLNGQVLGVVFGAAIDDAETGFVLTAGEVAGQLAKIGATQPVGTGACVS
Active calls of the source: *; ? = inconclusive; nt = not tested or not shown; + = active, no number. Compounds with a hit are over-represented: about 4% of the library has one in this group of screens.

SMILES | Mtb UGM inh | Mtb bLac sens | RecA splice inh | GDH-TPI inh | Mtb FBA inh | Rv3671c inh
N=c1oc2ccc3ccccc3c2cc1-c1nnc2n1CCCCC2 | 1.2 | 2.0 | nt | 17.5 | + | -5.3
COc1ccc(C(=O)Nc2cccc(/C=C/c3nc4ccccc4c(=O)[nH]3)c2)cc1 | 1.9 | 0.4 | 5.1 | 38.7* | 1.2 | -94.3
O=C(Cc1cccc(NC(=O)C2CCCN(C(=O)C3CCCCC3)C2)c1)Nc1cccc(C(=O)N2CCCCC2)c1 (stereo not given) | nt | nt | nt | -9.4 | -1.6 | nt
CC(C)CCn1c(SCC#N)nc2c(sc3ccccc32)c1=O | 0.3 | 6.8 | -3.9 | 6.4 | 1.0 | -1.4
CC(C)(C)NC(=O)c1ccc2nccnc2c1 | 0.2 | 4.8 | 0.8 | 17.9 | -3.9 | 1.1
COc1cc(/C=N/Nc2nc3ccccc3s2)cc([N+](=O)[O-])c1O | -0.2 | 22.4 | 0.2 | 70.0* | 0.1 | 10.6
CC1=CC(=C(C#N)c2nc3ccccc3s2)C=C(C)N1CC1CCCO1 (stereo not given) | 2.4 | -4.4 | nt | -1.2 | -7.3 | 10.6
CCc1cc(=O)oc2c(C)c(OC(C)C(=O)NCCCN3CCOCC3)ccc12 (stereo not given) | 0.8 | -1.6 | 1.3 | 11.8 | 10.7 | -1.9
COCCN(CCOC)Cc1c(O)ccc2c3c(c(=O)oc12)CCC3 | -0.9 | 1.4 | -30.3 | 14.6 | + | -5.5
CCNC(=O)C1(C)CCCN(C(=O)c2ccc3c(c2)C(C)(C)CCC3(C)C)C1 (stereo not given) | nt | nt | nt | 9.1 | 0.1 | nt
CC(C)(C)NC(=O)c1ccc2c3c(cccc13)CC2 | 3.4 | 86.2 | 0.5 | 8.6 | 12.6 | 5.0
CC(C)(C)C(=O)CSc1nc(N)cc(=O)[nH]1 | 0.2 | -4.3 | 5.9 | 35.1* | 1.7 | 2.2
COC(CN(C(=O)CCl)C(C(=O)NC1CCCCC1)c1ccccc1C)OC (stereo not given) | -3.2 | ? | 24.6 | 1.8 | -2.6 | -1.0
CCOc1ccc(-n2c([S-])c(C(=O)Nc3ccc(S(=O)(=O)N4CCOCC4)cc3)[n+]3cc(C(N)=O)ccc23)cc1 | -2.0 | -7.3 | 0.0 | 39.2* | 10.1 | -20.2
COc1ccc2[nH]c3c(=O)n(CCN4CCOCC4)cnc3c2c1 | 0.6 | 2.2 | 5.9 | 30.9* | 151.6* | 1.0
CCN(CC)C(=O)CSc1nc2c(sc(=S)n2Cc2ccco2)c(=O)n1-c1ccccc1 | -1.1 | 1.1 | 11.6 | 10.8 | 3.6 | 11.6
Cn1c(=O)c2c(nc(C3CC4C5CCC(C5)C4C3)n2C)n(C)c1=O (stereo not given) | nt | nt | nt | 6.9 | -1.6 | nt
Cn1cccc1/C=C1\SC(=S)N(NC(=O)c2ccccc2O)C1=O | 4.8 | -3.4 | -2.0 | 32.9* | -39.2 | 1.4
COc1ccccc1N1CCN(C(c2cc3ccc(C)cc3[nH]c2=O)c2nnnn2C2CCCC2)CC1 (stereo not given) | 1.1 | 2.6 | -2.1 | 33.9* | 4.0 | 2.1
Nc1nc(CCl)nc(Nc2ccc3ccccc3c2)n1 | nt | nt | 46.2* | 10.2 | -0.7 | nt
CN(C)S(=O)(=O)c1cccc(COC(=O)Cc2c(F)cccc2Cl)c1 | 2.7 | -4.3 | 3.6 | -9.1 | -2.8 | -2.5
Cc1noc(C)c1S(=O)(=O)Nc1ccc2c(c1)C(=O)N([C@H](C)CO)C[C@H](C)[C@@H](CN(C)C(=O)CCCN(C)C)OCCCC[C@@H](C)O2 | nt | nt | nt | 6.2 | 0.1 | nt
CCS(=O)(=O)c1ccc(O)c(NC(=O)NC2CCCCC2)c1 | -1.8 | 3.6 | 1.4 | 6.3 | 1.6 | 1.8
Nc1c(C(=O)NCCN2CCOCC2)c2nc3ccccc3nc2n1-c1ccc2c(c1)OCO2 | 1.3 | 1.2 | 2.1 | 21.7 | 3.8 | 2.6
CCCc1cc(=O)oc2c(CN(CC)CC)c(O)c(Cl)cc12 | -2.6 | -3.7 | -139.0 | 22.7 | nt | 8.4
SMILES | Mtb UGM inh | Mtb bLac sens | RecA splice inh | GDH-TPI inh | Mtb FBA inh | Rv3671c inh
Cc1ccc(-n2[nH]c(C)c(/C=N/NC(=O)c3ccc([N+](=O)[O-])cc3)c2=O)c(C)c1 | 1.6 | 99.5 | 32.1* | 6.3 | -0.4 | 14.9
Cc1ccc(NC(=O)/C(=C\C=C\c2ccccc2)NC(=O)c2ccccc2)cc1 | -0.8 | -10.8 | 4.8 | 51.2* | 0.3 | -16.3
Cc1cc(=O)oc2c(C)c(OC(C)C(=O)NCCCN3CCOCC3)ccc12 (stereo not given) | -3.2 | -4.0 | -0.8 | 14.7 | 12.1 | -2.1
Cc1ccc(O)c(Cc2cc(C)cc(Cc3cc(C)ccc3O)c2O)c1 | nt | nt | nt | 12.4 | -4.1 | nt
CCNC(=O)COc1ncnc2scc(-c3ccc(F)cc3)c12 | 3.0 | -4.4 | -3.2 | -11.7 | -5.1 | -8.4
COCCNC(=O)/C(C#N)=C/c1c(N2CCN(C)CC2)nc2ccccn2c1=O | 4.2 | 4.2 | -74.7 | 5.7 | 192.5* | 2.0
CCCCC(Br)C(=O)Nc1ccc(S(=O)(=O)Nc2cc(C)nc(C)n2)cc1 (stereo not given) | -0.7 | 6.9 | 3.0 | -7.7 | 0.8 | -5.7
CCOc1ccc(/C=C2/SC(=S)N(C(C(=O)O)c3ccccc3)C2=O)cc1OCC (stereo not given) | nt | nt | nt | 0.3 | 0.2 | nt
Cc1ccc(-c2nc(NC(=O)CSc3nnc(C)s3)ns2)cc1 | 1.6 | -0.6 | -0.1 | 6.9 | 1.1 | 10.4
COCCNC(=O)Cc1c(C)c2cc3c(cc2oc1=O)OC(C)(C)CC3 | 1.0 | -5.2 | 0.4 | 15.8 | 164.9* | nt
CCOC(=O)c1sc(=S)[nH]c1C | nt | nt | nt | 30.7* | -2.6 | nt
COc1ccc(S(=O)(=O)N2CCOc3ccccc32)cc1 | -3.8 | -3.3 | 2.8 | -3.3 | 153.6* | -5.4
O=C1CCCC2=C1C(c1cccnc1)Nc1ccccc1N2 (stereo not given) | 0.1 | 0.6 | 3.2 | 30.8* | -13.5 | -0.7
Cc1ccc(S(=O)(=O)N2[C@@H](c3ccc(Cl)cc3)C(C(=O)OC(C)(C)C)=CC[C@H]2c2ccc(Cl)c(Cl)c2)cc1 | nt | nt | nt | nt | 1.1 | nt
CSc1ccc(-c2cccc3nncn23)cc1 | nt | nt | nt | 23.9 | + | nt
COc1ccc(S(=O)(=O)N2CCOCC2)cc1NC(=O)CCc1cc(OC)c(OC)c(OC)c1 | 0.9 | -9.1 | nt | -2.5 | 1.4 | -8.9
CCc1nc2c(OCC3CCCCC3)cccn2c1N(C=O)Cc1ccc(OC)cc1 | nt | nt | nt | 4.9 | 1.5 | nt
Clc1ccc2c(c1)C1OCCC1C(c1ccco1)N2 (stereo not given) | 3.3 | -1.0 | 8.8 | 9.7 | 69.5* | -1.5
CS(=O)(=O)Nc1ccc(Oc2ncccn2)cc1 | -1.6 | -5.5 | -0.9 | -2.6 | -2.5 | -3.9
CCOC(=O)/C(=C\C=C\c1ccccc1)NC(=O)c1ccccc1 | -1.6 | 5.9 | 1.5 | 67.4* | 3.3 | -5.3
CC1(C)CC(=O)C(C=Nc2ccccc2C(=O)O)=C(O)C1 | -1.1 | 5.3 | -3.5 | 42.5* | 13.0 | -4.6
Cn1cccc1/C=C1\SC(=S)N(NC(=O)c2ccccc2)C1=O | -2.3 | -6.3 | nt | 11.1 | -19.4 | -1.9
COC(=O)c1cccc(Cn2c(Cl)c(/C=N/Nc3ccccc3C)sc2=O)c1 | 3.8 | -0.9 | 11.9 | 16.5 | -2.0 | -2.9
COc1ccc(Cn2c(=O)[nH]c3cc(C(=O)NC4CCCC4)ccc3c2=O)cc1 | -0.8 | -3.8 | nt | 8.6 | 4.7 | 9.5
OC(c1ccc(Cl)c(F)c1)c1ncc(-c2cccc(F)c2)[nH]1 (stereo not given) | nt | nt | nt | 9.7 | 1.2 | nt
